ssDAF12 agonist – activators of S. stercoralis DAF-12 nuclear receptor. HEK293 ssDAF-12/GRIP1 lit1-tk-luc reporter, luminescence; % of 3 µM dafachronic acid response. activation, % at 6.8 µM. 370,000 tested, 1% active. AID 652126;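 active = activation above the mean over all tested compounds plus 3 SD, cut at about 0.9% in these data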;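 also: 0% = DMSO-only wells and 100% = 3 µM delta7-dafachronic acid wells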
hgDAF12 agonist – agonists of H. glycines DAF-12 nuclear receptor; HEK293 GAL4-hgDAF12 UAS-luciferase reporter, agonist luminescence; normalized to butyrate control; 370,000 tested, 1.8% active; activation, % at 6.8 µM;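 active = activation above a cutoff set at the mean of all screened compounds plus 3 SD, cut at about 10% in these data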;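 also: 0% = DMSO wells and 100% = sodium butyrate wells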
DAX1 inh-1 – inhibitors of human orphan nuclear receptor DAX1 (NR0B1) | inhibition, % at 6.75 µM | P51843 | HEK293 Gal4-DAX1 luciferase reporter, luminescence | 340,000 tested, 0.99% active;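 active = inhibition above the mean over all tested compounds plus 3 SD, cut at about 4.2% in these data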;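 also: 0% = DAX1-transfected cells with DMSO and 100% = empty-vector control cells with DMSO; inhibition shows as a rise in luminescence from relieved DAX1 repression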
DAX1 inh-2 – inhibitors of DAX1 repression of SF-1 activated StAR promoter; HEK293T StAR-luciferase reporter, SF-1/DAX-1 repression relief; inhibition, % at 6.8 µM; 370,000 tested, 1.1% active; AID 652010;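 active = inhibition above the mean over all tested compounds plus 3 SD, cut at about 3.6% in these data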;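 also: 0% = DAX-1 cells with DMSO and 100% = cells lacking DAX-1 with DMSO; higher inhibition means more luminescence from relief of DAX-1 repression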
hcDAF12 agonist – H. contortus DAF-12 activation, primary screen | HEK293 hcDAF-12 lit1-tk-luc reporter, luminescence; 0% DMSO, 100% Δ7-dafachronic acid | activation, % at 6.8 µM | 370,000 tested, 1.4% active | AID 652067;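 active = activation above the mean of all tested compounds plus 3 SD, cut at about 5.5% in these data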;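 also: 100% = response to 3 µM Δ7-dafachronic acid high control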
hgDAF12 conf – hgDAF-12 agonism, confirmation assay; HEK293 GAL4-hgDAF12 luciferase reporter, agonist mode; percent of butyrate response; 3,300 tested, 80% active; activation, % at 6.8 µM; shares compounds with hgDAF12 agonist;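 active = mean activation over triplicate wells above the hit cutoff derived from the earlier primary screen, cut at about 11% in these data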;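 also: 0% = DMSO low control and 100% = 2 mM sodium butyrate high control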
LXRb DAF12 ctr – activates human LXR-beta, counter-screen for DAF-12 agonists | HEK293 Gal4-LXR luciferase reporter, 24 h | 3,300 tested, under 10 active | activation, % at 6.8 µM | shares compounds with hgDAF12 agonist | AID 743051;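 active = mean activation of the triplicate above a set limit carried over from the primary screen, none filed active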
Target sequence (P55055 whole entry, looked up, the tested form may be a part): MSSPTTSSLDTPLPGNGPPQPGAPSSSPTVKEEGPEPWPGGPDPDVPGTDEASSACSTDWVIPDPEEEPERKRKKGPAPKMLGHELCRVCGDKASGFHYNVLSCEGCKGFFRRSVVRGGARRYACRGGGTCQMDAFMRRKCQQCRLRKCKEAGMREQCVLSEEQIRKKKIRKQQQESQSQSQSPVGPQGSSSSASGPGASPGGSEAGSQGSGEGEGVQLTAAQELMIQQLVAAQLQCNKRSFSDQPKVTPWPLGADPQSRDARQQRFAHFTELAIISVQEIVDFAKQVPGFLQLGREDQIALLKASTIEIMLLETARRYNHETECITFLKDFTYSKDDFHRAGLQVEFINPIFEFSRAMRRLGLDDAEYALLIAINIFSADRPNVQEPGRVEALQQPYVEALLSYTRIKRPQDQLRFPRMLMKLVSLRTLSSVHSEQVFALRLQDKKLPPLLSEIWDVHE
Active calls of the source: *; . = no result given. A selection: hits, their analogues and other compounds. The true share with any hit is near 4.1%.

SMILES	ssDAF12 agonist	hgDAF12 agonist	DAX1 inh-1	DAX1 inh-2	hcDAF12 agonist	hgDAF12 conf	LXRb DAF12 ctr
CC(/C=C/c1ccc(OCc2ccccc2)cc1)=N\O	-1	14*	1	2	6.1*	13*	1
Cc1ccsc1/C=c1\sc2ncnn2c1=O	-1	14*	0	0	1	2	0
COc1ccc(NC(=O)Nc2nnc(-c3cccs3)s2)cc1	-1	4	1	1	2	.	.
Fc1ccc2nc(Nc3ccccc3)sc2c1	-1	19*	2	3	4	14*	1
COC(=O)[C@]12C[C@H](CC(=O)NCc3cccc(C(F)(F)F)c3)C(=O)N(Cc3ccccc3)C1=C[C@H](C1CCCC1)O[C@@H]2C	-1	1	.	-1	-1	.	.
COC(=O)[C@]12C[C@H](CC(=O)NCc3cccc4ccccc34)C(=O)N(Cc3ccccc3)C1=C[C@H](COCc1ccccc1)O[C@@H]2C	-1	-1	.	-1	-3	.	.
O=c1[nH]c2ccccc2nc1/C=C/c1ccc(Cl)cc1	-1	2	1	1	-1	.	.
O=C(Nc1ccc(Br)cn1)c1ccc(Cl)s1	0	15*	2	2	5	14*	1
Cc1ccccc1C(=O)Nc1ccc(Br)cn1	-1	14*	1	3	3	16*	1
CC1=CC(c2ccc(Cl)cc2)n2ncnc2N1 (stereo not given)	-2	2	0	0	-1	.	.
O=C(NCCc1c[nH]c2ccccc12)c1ccc([N+](=O)[O-])cc1	0	3	1	0	2	.	.
Cc1ccccc1C(=O)N1CCN(C(=O)C(=O)c2cccc(C(F)(F)F)c2)CC1	-1	-1	.	1	-2	.	.
O=C(Nc1ccc(Br)cn1)c1ccc2ccccc2c1	1.6*	14*	2	2	4	19*	1
CN(C)c1ccc(C(=O)Nc2ccc(CN3CCS(=O)(=O)CC3)cc2)cc1	-2	4	1	1	0	.	.
COc1ccccc1N1CCN(c2ccc3ccccc3n2)CC1	0	14*	2	3	6.0*	15*	1
COc1ccc(/C=C/C(=O)NC(=S)NNC(=O)c2cccs2)cc1	-1	13*	3	1	2	8	0
CCOc1ccc(-c2cc(C(=O)OC)c3n(c2=O)CCC3)cc1	-1	0	.	-1	0	.	.
COc1ccc(C=Cc2ccc3ccccc3n2)c(OC)c1	-2	-8	1	-2	0	.	.
Cc1cc(NC(=O)CSc2nc3ccccc3[nH]2)no1	-1	0	0	0	-1	.	.
O=C(c1ccccc1)C1C(=O)c2ccccc2C1=O	-1	-1	0	0	1	.	.
CC(=O)c1cc2c(=O)c3ccccc3oc2nc1C	-1	0	0	0	-1	.	.
Fc1ccc(NC(=S)NN=Cc2ccccc2Cl)cc1	-1	10	4	0	2	.	.
C/C(=N\NC(=O)c1nn(C)c(C)c1Br)c1ccc(NC(=O)c2ccc(C)s2)cc1	0	17*	2	4	3	7	0
O=C(Nc1nc2cc3c(cc2s1)OCCO3)C1=COCCO1	-3	-17	-8	-3	-6	.	.
COc1ccc(Oc2c(-c3cccs3)cnn(-c3ccc(C)cc3)c2=O)cc1	-1	-2	.	.	-2	.	.
SMILES	ssDAF12 agonist	hgDAF12 agonist	DAX1 inh-1	DAX1 inh-2	hcDAF12 agonist	hgDAF12 conf	LXRb DAF12 ctr
Cc1ccc2oc(-c3cccc(NC(=S)NC(=O)c4cccs4)c3)nc2c1	-1	4	1	1	3	.	.
O=C(COC(=O)c1cc2ccccc2oc1=O)Nc1ccc(F)cc1F	0	17*	0	2	5	16*	1
COC(=O)[C@]12C[C@H](CC(=O)N3CCN(C(=O)c4ccco4)CC3)C(=O)N(Cc3ccc4c(c3)OCO4)C1=C[C@H](COCc1ccccc1)O[C@@H]2C	-2	-1	.	0	-1	.	.
COC(=O)C1CCC(CNC(=O)C(Cc2ccc3c(c2)OCO3)NC(C)=O)CC1 (stereo not given)	-1	2	.	0	-3	.	.
Cn1c(Cc2nc3ccccc3n2C)nc2ccccc21	-1	-1	0	-1	-1	.	.
CCOC(=O)CSc1nc2cc3c(cc2cc1C#N)OCCO3	0	17*	12*	3	4	12*	1
O=C(NCC1CC1)c1ccc2c3n(nc2c1)-c1ccccc1CO3	1	14*	-1	3	4	17*	1
O=C(N/N=C/C(Cl)=C/c1ccccc1)c1ccccn1	0	15*	3	3	4	12*	1
O=C(Nc1ccccn1)c1csc2c1CCCC2	0	19*	1	3	6.0*	16*	1
O=C(NC1CCCC1)c1cc(-c2ccc(F)cc2)on1	0	23*	5.8*	2	1	37*	1
CCOc1ccc(-c2nnc(NC3=NCCCCC3)o2)cc1	0	15*	2	1	2	13*	1
COc1ccc(OCC(=O)Nc2ccc(C(=O)Nc3ccccc3C(=O)O)cc2)cc1	-1	1	0	0	4	.	.
OCCNc1nc(Nc2cccc(O)c2)nc2ccccc12	-1	5	-1	-1	-3	.	.
O=C(/C=C/Nc1ccc(Cc2ccc(N/C=C/C(=O)C(F)(F)F)cc2)cc1)C(F)(F)F	0	13*	2	2	5	1	0
CCOC(=O)C1CSCCS(=O)(=O)N1Cc1ccc(F)cc1 (stereo not given)	-1	-1	.	0	-2	.	.
O=C(O)c1cc(N/N=C/C=C/c2ccccc2[N+](=O)[O-])ccc1Cl	0	13*	2	3	4	0	0
CC(C)CC(=O)N1CCC(C(=O)NCC2COc3ccccc3O2)CC1 (stereo not given)	-2	-1	.	0	-1	.	.
CC1(C)Oc2ccc(C(=O)NCCCN3CCCC3)cc2NC1=O	-1	-1	.	1	2	.	.
CCn1cnc2sc(-c3ccccc3)cc2c1=O	0.9*	17*	1	2	4	16*	1
O=C(NCc1cccs1)c1cc(-c2ccccc2)on1	0	16*	3	3	3	14*	0
